This is an account of results in paper PMC9838217, “Structure of SALL4 zinc finger domain reveals link between AT-rich DNA binding and Okihiro syndrome”.

Substitutions are numbered along the chain they refer to.

The target in test [1] is T1, SALL4 ZFC4 R900W (HT-SELEX) (Mus musculus, UniProt Q8BX22 870-940, R900W).
T1 sequence: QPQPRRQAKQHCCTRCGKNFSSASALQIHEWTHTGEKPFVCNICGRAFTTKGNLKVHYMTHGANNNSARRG
The test can be described thus: HT-SELEX; high values mean tight binding. The following applies: protein: recombinant; vector His6-GST; dsDNA, one strand shown. The method in brief: (§1)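 Recombinant mouse SALL4 zinc finger cluster 4 (residues 870–940, 1 µg), purified, was mixed with library DNA (1.5 µg in the first cycle, 200 ng thereafter) in 100 µl of buffer containing 10 mM Tris–HCl pH 7.5, 50 mM NaCl, poly(dI-dC) and DTT, and left for 10 min at room temperature. Complexes were captured on Ni2+ beads, washed, amplified by PCR and reselected for up to 6 cycles in triplicate, after which MiSeq sequencing and a 6-mer scan followed. Binding signal is the read fraction of each canonical k-mer, given as fold change relative to the starting random library.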

Test [2] concerns the target T2, SALL4 ZFC4 G921D (HT-SELEX) (Mus musculus, UniProt Q8BX22 870-940, G921D).
T2 sequence: T1 sequence with W31R, G52D
In words: HT-SELEX; high values mean tight binding. Particulars: protein: recombinant; vector His6-GST; dsDNA, one strand shown. The method in brief: as §1

On to GTGTTA, for which the binding signal in test [1] worked out at 1.37 ± 0.0667 fold-change vs cycle 0; in test [2], 1.31 ± 0.0659 fold-change vs cycle 0.
On to GCTAGC, for which the binding signal came out at 0.329 ± 0.0178 fold-change vs cycle 0 in test [1] and 0.477 ± 0.0879 fold-change vs cycle 0 in test [2].
As to CCTGCC, the binding signal in test [1] amounted to 0.172 ± 0.00852 fold-change vs cycle 0; in test [2] it was 0.294 ± 0.0738 fold-change vs cycle 0.
As for GTGCAC, the binding signal in test [1] amounted to 0.313 ± 0.0179 fold-change vs cycle 0; in test [2], 0.456 ± 0.0786 fold-change vs cycle 0.
The like results for GGCACC were, in that order, 0.163 ± 0.0146 fold-change vs cycle 0 and 0.28 ± 0.0664 fold-change vs cycle 0.
The matching figures for GTGCCA: 0.266 ± 0.0277 fold-change vs cycle 0 and 0.416 ± 0.0672 fold-change vs cycle 0.
In the case of AGAGCG, the binding signal in test [1] was found to be 0.324 ± 0.0123 fold-change vs cycle 0; in test [2], 0.489 ± 0.067 fold-change vs cycle 0.
The matching figures for CAACGC: 0.263 ± 0.00747 fold-change vs cycle 0 and 0.409 ± 0.0649 fold-change vs cycle 0.
CAGCGG: the binding signal in test [1] stood at 0.136 ± 0.019 fold-change vs cycle 0; in test [2] it was 0.242 ± 0.0833 fold-change vs cycle 0.
Regarding CCGCCG, the binding signal in test [1] is 0.0347 ± 0.00309 fold-change vs cycle 0; in test [2], 0.117 ± 0.0571 fold-change vs cycle 0.
On to GCCACC, for which the binding signal was 0.153 ± 0.0112 fold-change vs cycle 0 in test [1] and 0.282 ± 0.0759 fold-change vs cycle 0 in test [2].
As to CACCGG, the binding signal was 0.216 ± 0.0195 fold-change vs cycle 0 in test [1] and 0.331 ± 0.0683 fold-change vs cycle 0 in test [2].
Turning to GAGGCA, the results for the binding signal in test [1] and in test [2] were 0.367 ± 0.0203 fold-change vs cycle 0 and 0.505 ± 0.1 fold-change vs cycle 0, respectively.
With ATACGA, the figures for the binding signal in test [1] and in test [2] were 1.27 ± 0.0333 fold-change vs cycle 0 and 1.26 ± 0.0263 fold-change vs cycle 0, respectively.
The like results for ACCGGC were, in that order, 0.106 ± 0.00697 fold-change vs cycle 0 and 0.227 ± 0.0683 fold-change vs cycle 0.
Turning to ACAGCG, the binding signal in test [1] was 0.265 ± 0.00461 fold-change vs cycle 0; in test [2], 0.381 ± 0.0624 fold-change vs cycle 0.
For the sequence CGGACC, the binding signal in test [1] stood at 0.198 ± 0.0105 fold-change vs cycle 0; in test [2] it was 0.315 ± 0.0637 fold-change vs cycle 0.
On to AAGGGC, for which the binding signal is 0.343 ± 0.00573 fold-change vs cycle 0 in test [1] and 0.488 ± 0.064 fold-change vs cycle 0 in test [2].
For CGCTCC, the binding signal was determined as 0.165 ± 0.00419 fold-change vs cycle 0 in test [1] and 0.29 ± 0.0821 fold-change vs cycle 0 in test [2].
For the sequence CCGGCA, the binding signal in test [1] turned out to be 0.108 ± 0.00217 fold-change vs cycle 0; in test [2], 0.221 ± 0.0662 fold-change vs cycle 0.
Turning to TCGTAA, the binding signal in test [1] turned out to be 1.29 ± 0.0564 fold-change vs cycle 0; in test [2] it was 1.25 ± 0.113 fold-change vs cycle 0.
Consider GCGAAC, for which the values for the binding signal in test [1] and in test [2] were 0.281 ± 0.0107 fold-change vs cycle 0 and 0.417 ± 0.0584 fold-change vs cycle 0, respectively.
The matching figures for AGTGCC: 0.287 ± 0.0119 fold-change vs cycle 0 and 0.444 ± 0.0567 fold-change vs cycle 0.
ACGCGC: the binding signal in test [1] was 0.0585 ± 0.00894 fold-change vs cycle 0; in test [2], 0.159 ± 0.07 fold-change vs cycle 0.
GCGCAC: the binding signal in test [1] was determined as 0.0689 ± 0.0069 fold-change vs cycle 0; in test [2] it was 0.167 ± 0.0842 fold-change vs cycle 0.
For ACTCGC, the binding signal in test [1] is 0.3364 ± 0.000841 fold-change vs cycle 0; in test [2], 0.463 ± 0.0712 fold-change vs cycle 0.
The matching figures for GCCGTA: 0.228 ± 0.00567 fold-change vs cycle 0 and 0.345 ± 0.066 fold-change vs cycle 0.
The like results for GAGGGC were, in that order, 0.201 ± 0.0133 fold-change vs cycle 0 and 0.323 ± 0.085 fold-change vs cycle 0.
For CGCGTC, the binding signal amounted to 0.112 ± 0.0164 fold-change vs cycle 0 in test [1] and 0.207 ± 0.0615 fold-change vs cycle 0 in test [2].
Take CAAGCG: the binding signal in test [1] amounted to 0.313 ± 0.0138 fold-change vs cycle 0; in test [2], 0.452 ± 0.0669 fold-change vs cycle 0.
Regarding CGGCCC, the binding signal in test [1] came to 0.0477 ± 0.00335 fold-change vs cycle 0; in test [2], 0.134 ± 0.0582 fold-change vs cycle 0.
In the case of GAGCCC, the binding signal was 0.184 ± 0.0121 fold-change vs cycle 0 in test [1] and 0.331 ± 0.0823 fold-change vs cycle 0 in test [2].
With CTCGCC, the binding signal was found to be 0.139 ± 0.00418 fold-change vs cycle 0 in test [1] and 0.273 ± 0.0725 fold-change vs cycle 0 in test [2].
The matching figures for CGATGC: 0.312 ± 0.0118 fold-change vs cycle 0 and 0.454 ± 0.0801 fold-change vs cycle 0.
With ACGCGT, the results for the binding signal in test [1] and in test [2] were 0.28 ± 0.0448 fold-change vs cycle 0 and 0.366 ± 0.0637 fold-change vs cycle 0, respectively.
As to GCGGTA, the binding signal stood at 0.271 ± 0.0135 fold-change vs cycle 0 in test [1] and 0.391 ± 0.0556 fold-change vs cycle 0 in test [2].
Regarding CCAGCC, the binding signal in test [1] is 0.149 ± 0.0151 fold-change vs cycle 0; in test [2] it was 0.273 ± 0.0654 fold-change vs cycle 0.
As to CGACCG, the binding signal in test [1] was 0.146 ± 0.0139 fold-change vs cycle 0; in test [2], 0.263 ± 0.0799 fold-change vs cycle 0.
Regarding AGGCCA, the results for the binding signal in test [1] and in test [2] were 0.313 ± 0.0175 fold-change vs cycle 0 and 0.446 ± 0.0657 fold-change vs cycle 0, respectively.
In the case of CCCGTC, the binding signal is 0.236 ± 0.0162 fold-change vs cycle 0 in test [1] and 0.34 ± 0.0606 fold-change vs cycle 0 in test [2].
On to CCGCGG, for which the binding signal in test [1] amounted to 0.0426 ± 0.00565 fold-change vs cycle 0; in test [2], 0.128 ± 0.0621 fold-change vs cycle 0.
For the sequence CATGCG, the binding signal was 0.296 ± 0.011 fold-change vs cycle 0 in test [1] and 0.441 ± 0.076 fold-change vs cycle 0 in test [2].
On to GCGCAA, for which the binding signal is 0.123 ± 0.00425 fold-change vs cycle 0 in test [1] and 0.249 ± 0.0828 fold-change vs cycle 0 in test [2].
Consider CGTGCC, for which the binding signal in test [1] turned out to be 0.121 ± 0.0106 fold-change vs cycle 0; in test [2], 0.246 ± 0.0768 fold-change vs cycle 0.
Regarding ACGCCT, the binding signal in test [1] was determined as 0.304 ± 0.0301 fold-change vs cycle 0; in test [2], 0.443 ± 0.0612 fold-change vs cycle 0.
As to ACACGC, the results for the binding signal in test [1] and in test [2] were 0.297 ± 0.0275 fold-change vs cycle 0 and 0.43 ± 0.0602 fold-change vs cycle 0, respectively.
With CTGGCA, the binding signal was 0.281 ± 0.0156 fold-change vs cycle 0 in test [1] and 0.413 ± 0.0619 fold-change vs cycle 0 in test [2].
For CGATCG, the results for the binding signal in test [1] and in test [2] were 0.329 ± 0.0324 fold-change vs cycle 0 and 0.53 ± 0.115 fold-change vs cycle 0, respectively.
Take GCACGA: the binding signal was determined as 0.281 ± 0.0197 fold-change vs cycle 0 in test [1] and 0.432 ± 0.0801 fold-change vs cycle 0 in test [2].
AGGCTG: the binding signal in test [1] stood at 0.37 ± 0.0148 fold-change vs cycle 0; in test [2] it was 0.493 ± 0.0564 fold-change vs cycle 0.
As to CGAACG, the binding signal in test [1] is 0.36 ± 0.0176 fold-change vs cycle 0; in test [2], 0.474 ± 0.087 fold-change vs cycle 0.
The matching figures for GCGACA: 0.186 ± 0.0276 fold-change vs cycle 0 and 0.338 ± 0.0565 fold-change vs cycle 0.
For the sequence ACCATA, the binding signal in test [1] worked out at 1.42 ± 0.0261 fold-change vs cycle 0; in test [2] it was 1.36 ± 0.0475 fold-change vs cycle 0.
Regarding GGCCCA, the binding signal worked out at 0.126 ± 0.00969 fold-change vs cycle 0 in test [1] and 0.245 ± 0.0696 fold-change vs cycle 0 in test [2].
In the case of ATCGGC, the binding signal turned out to be 0.223 ± 0.00552 fold-change vs cycle 0 in test [1] and 0.362 ± 0.0707 fold-change vs cycle 0 in test [2].
The matching figures for ACAGGC: 0.338 ± 0.0213 fold-change vs cycle 0 and 0.472 ± 0.0921 fold-change vs cycle 0.
ATGGCG: the binding signal in test [1] was found to be 0.236 ± 0.0151 fold-change vs cycle 0; in test [2], 0.371 ± 0.0568 fold-change vs cycle 0.
Regarding CAGGCG, the figures for the binding signal in test [1] and in test [2] were 0.129 ± 0.00318 fold-change vs cycle 0 and 0.24 ± 0.0647 fold-change vs cycle 0, respectively.
The matching figures for CGGCGC: 0.0207 ± 0.00259 fold-change vs cycle 0 and 0.0907 ± 0.0497 fold-change vs cycle 0.
The matching figures for GCCGAA: 0.189 ± 0.0081 fold-change vs cycle 0 and 0.319 ± 0.0704 fold-change vs cycle 0.
